Data: PubChem BioAssay (Tox21)
Inconclusive results are not listed. A number with no mark means an inactive call. Activity calls are given as the source filed them. The call rests on the fitted dose curve; in most records, active means well fitted activation curve with a large enough effect in the repeat runs; inconclusive means weak or mixed curves; inactive means flat fitted curve, though single readings scatter.

assay: A CellTox Green Cytotoxicity Assay to monitor cytotoxicity in HEK293 cells - 24 hour (AID 1224875); details: CellTox Green fluorescence; series mostly up to 76.8 µM; activity change: at the top concentration; further: nearly all actives have a fitted effect of over 45% in size
Source text: National Center for Advancing Translational Sciences [NCATS]
NIH Chemical Genomics Center [NCGC]
U.S. Environmental Protection Agency [EPA]
National Institutes of Environmental Health Sciences [NIEHS]
National Toxicology Program [NTP]
Cell-based models are critical for drug discovery. Determining the natural cytotoxic effects resulting from test compounds is an essential research activity. A CellTox Green Cytotoxicity Assay to monitor cytotoxicity in real time of continues cell culture during 40 hours of the compound treatment was used to screen Tox21 10K library compounds in Hek293 cells. CellTox Green Cytotoxicity Assay is a nonlytic, homogeneous, biofluorescent method to measure cytotoxicity in cell culture after experimental manipulation. The assay system uses a proprietary asymmetric cyanine dye that is excluded from viable cells but preferentially stains the dead cell's DNA. […] Viable cells produce no appreciable increases in fluorescence. Therefore, the fluorescence signal produced by the binding interaction with dead cell DNA is proportional to cytotoxicity.
The mixture of Hek293 cell suspension and reagents were dispensed at 600cells/6 ul/well in 1536-well tissue culture treated black solid bottom plates using a Multidrop dispenser. After the assay plates were incubated at a 37 C/5% CO2 incubator for 5 hours, 23 nL of compounds dissolved in DMSO, positive and negative controls was transferred to the assay plate by a pintool work station. The plates were incubated at 37 C for 40 hours. The fluorescence intensity were measured at 0h, 8h, 16h, 24h, 32h and 40h time points using ViewLux plate reader during compound treatment.
On the % scale 0 is the no-effect control and ±100 the full control effect.

| SMILES | Potency | activity change |
| --- | --- | --- |
| Cn1sccc1=O | inactive |  |
| CC(=O)Nc1ccc(/C=N/NC(N)=S)cc1 |  | 0.652% [at 35.3 µM, hits give high values] |
| OC(CCN1CCCCC1)(c1ccccc1)C1CCCCC1 (stereo not given) |  | -4.98% [at 35.3 µM, hits give high values] |
| CCCCCC/C=C/C=O |  | -8.02% |
| CCCCOC(=O)/C=C\C(=O)OCCCC |  | 18.7% |
| Nc1nc(N)c2nc(CNc3ccc(C(=O)N[C@@H](CCC(=O)O)C(=O)O)cc3)cnc2n1 |  | -1.72% |
| COc1ccc2[nH]c(S(=O)Cc3ncc(C)c(OC)c3C)nc2n1 (stereo not given) |  | -3.25% [at 35.3 µM, hits give high values] |
| CCOc1nc2cccc(C(=O)O)c2n1Cc1ccc(-c2ccccc2-c2nn[nH]n2)cc1 |  | -12.3% [at 35.3 µM, hits give high values] |
| OCC1CC2CC1C1CCC(CO)C21 (stereo not given) |  | -0.815% |
| CN1CCC(=C2c3ccccc3CCc3sccc32)CC1 |  | 6.46% [at 35.3 µM, hits give high values] |
| N#CCc1cccc(C(F)(F)F)c1 |  | -16.8% |
| Cn1c(=O)c2c(ncn2CC(O)CO)n(C)c1=O (stereo not given) |  | -1.7% [at 35.3 µM, hits give high values] |
| C1CCC2OC2C1 (stereo not given) |  | 11.1% |
| Cc1ccc2c(ccc3ccccc32)c1 |  | 18.5% |
| C[Si](C)O[Si](C)(C)O[Si](C)(C)O[Si](C)C |  | -6.9% |
| CN(C(=O)CCCOc1ccc2[nH]c(=O)ccc2c1)C1CCCCC1 |  | -5.81% [at 35.3 µM, hits give high values] |
| CCCCCCCCN(C)C |  | -1.75% |
| COCCOCCOCCOCCOC |  | 21.1% |
| O=S(=O)(O)c1ccc(O)c2ncccc12 |  | 2.81% |
| NC[C@H]1O[C@H](O[C@H]2[C@H](O)[C@@H](O[C@H]3O[C@H](CO)[C@@H](O)[C@H](N)[C@H]3O)[C@H](N)C[C@@H]2N)[C@H](O)[C@@H](O)[C@@H]1O |  | 8.95% [at 6.97 µM, hits give high values] |

| SMILES | Potency | activity change |
| --- | --- | --- |
| O=C1[C@H](CC[C@H](O)c2ccc(F)cc2)[C@@H](c2ccc(O)cc2)N1c1ccc(F)cc1 |  | -0.121% [at 35.3 µM, hits give high values] |
| CCCC(C)C |  | 16.6% |
| CCCCCCCCCCCCCCCC(=O)OC/C=C(C)/C=C/C=C(C)/C=C/C1=C(C)CCCC1(C)C |  | 2.79% |
| C=Cc1c(C)c2cc3[nH]c(cc4nc(cc5nc(cc1[nH]2)C(C)=C5CCC(=O)O)C(CCC(=O)O)=C4C)c(C)c3C=C |  | -18.2% [at 35.3 µM, hits give high values] |
| O=C(O)C(c1ccc(Cl)cc1)c1ccc(Cl)cc1 |  | -11.5% |
| CC1=CCC(C(C)C)C=C1 (stereo not given) |  | -0.298% |
| Cc1cc(NC(=O)C(=O)O)cc(C)c1Oc1ccc(O)c2c1CCC2 |  | -4.95% |
| O=c1c2ccccc2nnn1CCl |  | 0.287% |
| N#CCCNCCC#N |  | -12% |
| C#CCOC(=O)[C@@H](C)Oc1ccc(Oc2ncc(Cl)cc2F)cc1 |  | 0.0032% |
| CCOc1ccc(NC(=O)CC(C)=O)cc1 |  | -1.44% |
| CC(C)(C)c1ccc(S)cc1 |  | 7.87% |
| CN(C)C/C=C(/c1ccc(Br)cc1)c1cccnc1 |  | -0.927% [at 35.3 µM, hits give high values] |
| NC1CCN(c2nc3c(cc2F)c(=O)c(C(=O)O)cn3-c2ccc(F)cc2F)C1 (stereo not given) |  | -9.88% [at 35.3 µM, hits give high values] |
| NCc1ccccc1 |  | -2.65% |
| c1ccc(CNCc2ccccc2)cc1 |  | 0.422% |
| CC(=O)CC(=O)c1ccccc1 |  | -8.29% |
| COCCO |  | -4.44% |
| C1=Cc2ccccc2C1 |  | 16.4% |
| CNCC[C@@H](Oc1ccccc1C)c1ccccc1 |  | 0.54% [at 35.3 µM, hits give high values] |
